# Laboratory results: PubChem BioAssay AID493192 (National Center for Advancing Translational Sciences (NCATS), 2011)
# Records with an inconclusive call do not appear. A call without a number means that no potency is given here. Calls of active or inactive are those of the source. The call rests on the fitted dose curve; in most records, active means well fitted activation curve with a large enough effect; inconclusive means small, poorly fitted or top-dose-only effect; inactive means no such curve, though single readings can be large or run the other way.
# Assay: qHTS Assay for Identifying a Potential Treatment of Ataxia-Telangiectasia: Hit Validation;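 further: phospho-KAP1 level by AlphaLISA as a proxy for ATM-like kinase activity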
# Settings: Ataxia-telangiectasia cell-based hit validation qHTS, in ATM-null A-T patient fibroblasts; series mostly up to 76.9 µM
# Outline: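 KAP-1 phosphorylation was read by AlphaLISA as a measure of ATM-like activity in ATM-null F2112 fibroblasts. Compounds spanned up to 76.7 uM final, with 60 min exposure at 37C and a 6 hr detection incubation at 25C.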
# Potency means the concentration at half of the fitted maximal effect.
row,SMILES,Potency
1,Cc1nn(CC(=O)N(C)Cc2ccc(F)cc2)c(C)c1[N+](=O)[O-],inactive
2,COc1ccccc1[C@H]1C(c2cccc(Cl)c2)=NN(c2ccccc2)[C@@H]1CO,inactive
3,O=C(Nc1cccc([N+](=O)[O-])c1)N1CCCc2ccccc21,inactive
4,CN(C)Cc1ccc(F)cc1Sc1cc(Cl)ccc1Cl,inactive
5,CCOC(=O)c1c(CSc2ccsc2)n(C)c2cc(Br)c(O)c(CN(C)C)c12,46.3 µM (active)
6,S=c1[nH]nc(Cn2c(-c3ccccn3)nc3ccccc32)n1-c1ccc2c(c1)OCCO2,inactive
7,CC(=O)/C(N=Nc1nc2c([nH]1)c(=O)n(C)c(=O)n2C)=C(\C)O,inactive
8,CNC(=O)Cc1csc2ccc(C)cc12,inactive
9,Cc1cc(C)c2c(Cn3ccnc3)cc(=O)oc2c1,inactive
10,COCCNC(=O)c1c(N)n(-c2cccc(C)c2)c2nc3ccccc3nc12,41.2 µM (active)
11,Cc1ccnc(NC(=O)c2ccccc2NC(=O)c2ccccc2)c1,inactive
12,CCOC(=O)c1[nH]c(COC(=O)c2ccccc2NC(=O)c2ccco2)c(C(=O)OCC)c1C,inactive
13,CCS(=O)(=O)c1ccc(C(=O)Nc2ccccc2)c(Cl)c1Cl,29.2 µM (active)
14,COc1cc(CCC(C)NCc2ccccc2)ccc1O (stereo unspecified),inactive
15,CCOC(=O)c1cccc(N2C(=O)C3C4C=CC(CC4)C3C2=O)c1 (stereo unspecified),inactive
16,CC(=O)Nc1ccc(NC(=O)CSc2nnnn2-c2ccc(F)cc2)cc1,inactive
17,Cc1ccc(C2(C)NC(=O)N(CC(=O)Nc3ccccc3N3CCCC3)C2=O)cc1 (stereo unspecified),inactive
18,COc1ccc(OC)c(C2CC(c3ccccc3)=NN2C(=S)Nc2ccccc2)c1 (stereo unspecified),inactive

row,SMILES,Potency
1,CCOC(=O)N1CCC(NC(=O)C2CCN(S(=O)(=O)c3cccc4cccnc34)CC2)CC1,inactive
2,C(=N\Nc1ccccn1)/c1c[nH]c2ccccc12,inactive
3,O=C(c1ccc(F)cc1)c1ccc(N2CCCCC2)cc1,29.2 µM (active)
4,CCOC(=O)Cn1c(-c2ccccc2)cc(SC)c(C#N)c1=O,inactive
5,CCOc1ccccc1CNC(=O)Cn1c(=O)oc2ccccc21,23.2 µM (active)
6,CCOc1cccc(/C=C/c2ccc3cccc(O)c3n2)c1OC,32.8 µM (active)
7,CCC(C)NC(=O)c1cn(CCOC)c(=O)c2c1c1ccccc1n2C (stereo unspecified),inactive
8,CC1CC(C)CN(C(=O)COC(=O)c2c[nH]c3ccccc23)C1 (stereo unspecified),inactive
9,COc1ccc(CCNC(=O)C2CCN(S(=O)(=O)c3ccc(OC)c(OC)c3)CC2)cc1OC,inactive
10,CCCCn1c2c(c(=N)c3ccccc31)CCC2,inactive
11,CCn1c(N2CCN(CC(=O)c3c[nH]c4ccccc34)CC2)nc2c1c(=O)[nH]c(=O)n2C,inactive
12,CCN(CC)S(=O)(=O)c1ccc(Cl)c(NC(=O)CCCCl)c1,inactive
13,O=C(CCC(=O)c1ccc(F)cc1)Nc1cccc(Br)c1,inactive
14,N#Cc1c2c(c(-n3cnc4ccccc43)n3c1nc1ccccc13)CCC2,inactive
15,C=CCSc1nc2ccccc2n1C(=O)/C=C/c1cc(OC)c(OC)c(OC)c1,26 µM (active)
16,Cc1nc(Nc2ccc(Cl)cc2)c2oc3ccccc3c2n1,inactive
17,COc1ccc(-n2c(C)cc(=O)[nH]c2=O)cc1,inactive
18,COC(=O)c1ccncc1C(=O)Nc1ccc(Oc2ncc(C(F)(F)F)cc2Cl)cc1,inactive
